A selection: hits, their analogues and other compounds. The true share with any hit is near 19%.
DT40 TDP1 no CPT: qHTS for Inhibitors of human tyrosyl-DNA phosphodiesterase 1 (TDP1): qHTS in cells in absence of CPT | DT40 Tdp1-/- hTDP1 cells, no CPT, ATP luminescence, 48 h | Potency, µM (series often up to 46.2 µM), inactives show at the highest dose activity change, negative = growth inhibition, hits mostly inhibitors | 420,000 tested, 15% active; note: potency is the fitted concentration of half-maximal effect; % is set by controls: 0 for no effect and ±100 for the full control effect; nearly all actives have a fitted effect of over 55% in size
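Chicken DT40 Tdp1-/- cells stably complemented with human TDP1 were seeded at 400 cells/well with DMSO in place of 20 nM camptothecin. After compound pinning, cells grew at least 48 hr at 37 °C; viability read by CellTiter-Glo luminescence.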
Chronic BCR inh: inhibitors of chronic active B-cell receptor signaling | Potency, µM (series often up to 46.1 µM), for the others: at the highest dose activity change, negative = inhibition, usual class: inhibitors | ABC-DLBCL IkBa-CBG/CBR reporter, luminescence ratio, 4 h | 340,000 tested, 0.05% active | AID 493014; active = well fitted inhibition curve with a large enough effect in the signal ratio, with a control signal flat, not every such curve was filed as active; inconclusive = small, poorly fitted or top-dose-only effect, or effect the other way, or a change in a side signal; the % refers to the signal ratio;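 note: potency is the fitted concentration of half-maximal effect; plate controls were basal doxycycline-induced cells for no effect and cells given 10 µM MG132 for full effect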
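Doxycycline induced both beetle luciferases in TMD8 lymphoma cells; IKK-driven degradation limits the IkappaBalpha-fused green signal, while red luminescence normalises for cell number and nonspecific effects. Compounds tested up to 46 uM, 4 hrs.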
IL-1B inflam inh: blocks inflammasome-driven IL-1 beta release; activity change, % at 57.5 µM; 360,000 tested, 4.7% active; THP-1 LPS/ATP IL-1B secretion, AlphaLISA, 16 h; hits give low values; in the data active = activity change below about -50%; inconclusive = mostly about -30% to -49%; note: % is set by controls: 0 for no effect and ±100 for the full control effect
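THP-1 cells pretreated 1 hr with compounds (up to 57.5 uM final), then stimulated with LPS (250 ng/mL final) plus ATP (1.25 mM final); secreted IL-1B measured by AlphaLISA after 16 hr, decreased signal indicating inhibition.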
SW480 rerep: inducers of DNA re-replication in SW480 colon cancer cells. 340,000 tested, 1.8% active. SW480 DNA re-replication, Hoechst DNA content imaging, 48 h. Potency, µM (series often up to 46.1 µM), without a hit: at the highest dose re-replication activation, most hits filed as activators; note: potency is the fitted concentration of half-maximal effect; % of control where 0% means no effect; nearly all actives have a fitted effect of over 55% in size
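250 cells/well; 23 nL cpd via pin tool; 48 hr, 37 C, 5% CO2; Hoechst 40 min; imager read of total nuclear intensity, ex 405/em 500-530 nm.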
MCF10A rerep: DNA re-replication induction in MCF 10a cells | MCF 10A DNA re-replication, Hoechst nuclear intensity, 48 h | Potency, µM (titrated, usually from 46.1 µM), for inactives: at the highest dose activity, positive = re-replication, usual class: activators | 350,000 tested, 2.9% active | AID 624296; note: potency is the fitted concentration of half-maximal effect; % of control where 0% means no effect; nearly all actives have a fitted effect of over 50% in size
TDP1 cell CPT: growth inhibition of DT40 Tdp1-/-;hTDP1 cells with camptothecin (screen for TDP1 inhibitors); chicken DT40 Tdp1-/-;hTDP1 cells + 20 nM CPT, ATP luminescence, 48 h; Potency, µM (series often up to 46.2 µM), inactives show at the top dose activity change, negative = growth inhibition, hits mostly inhibitors; 420,000 tested, 12% active; AID 686979; note: potency is the fitted concentration of half-maximal effect; % is set by controls: 0 for no effect and ±100 for the full control effect; nearly all actives have a fitted effect of over 55% in size
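Chicken DT40 Tdp1-/- cells complemented with human TDP1, 400 cells/well, exposed to compounds plus 20 nM camptothecin for at least 48 h at 37 C; viability read as ATP content by CellTiter-Glo luminescence.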
* marks the source's active call; other numbers are inactive results; ? = inconclusive; . = not tested or not shown; [ ] = remark or other dose. Unless noted, calls come from the whole dose curve; as a rule, active = well fitted curve in the direction sought with a large enough effect; inconclusive = small, poorly fitted or top-dose-only effect, or another doubt; inactive = no such curve, though single readings can be large; an effect the other way counts as inactive or inconclusive.

SMILES	DT40 TDP1 no CPT	Chronic BCR inh	IL-1B inflam inh	SW480 rerep	MCF10A rerep	TDP1 cell CPT
Cc1cc(-c2ccc(S(=O)(=O)N(C)c3ccc(C)c(C)c3)s2)on1	4.1µM*	?	24	?	10µM*	3.3µM*
CCc1ccc(C2CC(=O)Nc3c2c(C)nn3-c2nc(C)cc(C)n2)cc1 (configuration not stated)	21µM*	.	.	.	.	21µM*
CCOC(=O)c1ccccc1NC(=O)c1c(F)c(F)c(F)c(F)c1F	-5%	?	-69*	?	21µM*	?
COc1ccc(/C=C\C(=O)c2c(O)ccc3c(C)cc(=O)oc23)cc1OC	23µM*	?	-70*	?	?	16µM*
NC(=O)CC(NC(=O)c1ccc(Br)cc1)c1ccc(NCc2ccc(F)c(F)c2)c([N+](=O)[O-])c1 (configuration not stated)	-28%	7%	-13	3%[9.22 µM]	4%	-23%
O=C(NCC(c1cccs1)N1CCOCC1)c1cnc(Cl)c(Cl)c1 (configuration not stated)	?	?	-98*	?	18%	?
N#CC(C(=O)OC1CCCCC1)c1nc2ccccc2nc1N1CCOCC1 (configuration not stated)	?	-1%	-19	0%	4%	?
CCCN(C(=O)c1cc(S(=O)(=O)N(C)c2ccc(OCC)cc2)ccc1C)C1CCS(=O)(=O)C1 (configuration not stated)	26µM*	4%	-12	-1%	-2%	?
CC(=O)c1c(C)[nH]c(C(=O)OCC(=O)NC(C)c2ccccc2)c1C (configuration not stated)	?	.	-9	.	.	-5%
CC1CCN(S(=O)(=O)c2ccc3c(c2)N(CC(=O)NCc2ccccc2Cl)C(=O)CS3)CC1	?	3%	.	.	.	?
O=C(N/N=C/c1ccccc1)c1cccc2ccccc12	1.3µM*	.	4	10%	?	?
CCCNC(=O)Cc1c(C)oc2ccccc12	0%	?	-19	1%	4%	4%
Cc1ccc(Sc2c(C)[nH]n(C(C)(C)C)c2=O)cc1	-11%	13%	1	-3%	0%	-24%
COc1cc(CN2CCN(Cc3ccc4cc(F)ccc4n3)CC2CCO)cc(OC)c1 (configuration not stated)	-25%	-3%	?	-4%	1%	8%
COCCNC(=O)c1cc2c(c(-c3cccc(C#Cc4ccc(OC)c(OC)c4)c3)n1)[C@@H](CCO)N(S(=O)C(C)(C)C)C2 (some centres not stated)	?	.	-18	.	.	?
CN(C)c1ccc(/C=C/c2cccc[n+]2[O-])cc1	4%	?	.	?	-36%	2%
COC(=O)c1ccccc1NC(=O)CNCCc1ccc(OC)c(OC)c1	-23%	-17%	2	-3%	-1%	-21%
COc1ccc(S(=O)(=O)Nc2cccc3c2O[C@H](CN(C)C(=O)Nc2ccc(C(F)(F)F)cc2)[C@@H](C)CN([C@H](C)CO)C3=O)cc1	-28%	5%	-19	1%	-37%	?
Cc1cccc(NC(=S)NCCc2ccccc2)n1	16µM*	?	16	?	-2%[9.22 µM]	?
CCN(CC)CCCNC(=O)Cn1nc(C)n2c(cc3sccc32)c1=O	-10%	.	.	.	.	2%
CN(C)CC(=O)Nc1nc(-c2ccccc2)cs1	?	?	-16	-8%	-10%	-13%
O=C1C(Cl)=C(NCCc2ccccc2)C(=O)c2ccccc21	1.5µM*	.	?	5.2µM*	?	0.82µM*
C=CCOc1cccc(C(=O)N2CCCC(Nc3ccc4c(c3)OCCO4)C2)c1 (configuration not stated)	-20%	-4%	-3	-3%	?	-2%
COc1cc(C)c(CNC2CCCCC2)cc1C	-15%	-2%	-2	?	-2%	-2%
COc1ccc(-c2cc(C(=O)NCC(c3ccccc3)N(C)C)c3ccccc3n2)cc1OC (configuration not stated)	?	-2%	?	18µM*	18µM*	?
SMILES	DT40 TDP1 no CPT	Chronic BCR inh	IL-1B inflam inh	SW480 rerep	MCF10A rerep	TDP1 cell CPT
O=c1oc2ccccc2nc1/C=C(O)/C=C/c1ccc(F)cc1	15µM*	?	-14	0%	?	9.2µM*
Cc1ccc(/C=N/NC(=O)C(c2ccncc2)N2CCOCC2)cc1 (configuration not stated)	-26%	2%	2	-9%	-1%	2%
Cc1ccc(NC(=O)N2CCc3cc(S(=O)(=O)N4CCC(C)CC4)ccc32)cc1	-20%	.	.	.	.	-17%
CCc1ccc(CNCc2ccc(OCC(O)CN(C)Cc3ccccc3)cc2)nc1 (configuration not stated)	23µM*	-30%	-60*	?	?	16µM*
Cc1ccc(C(C)C)c(OCCn2ccnc2C)c1	23µM*	0%	3	-5%	4%	16µM*
COc1cccc(NC(=O)Nc2nc(SC)ns2)c1	?	?	-98*	?	4%	9.2µM*
COc1cc(NC(=O)CCc2nnc3ccc(N4CCOCC4)nn23)cc(OC)c1OC	22%	-2%	0	-2%	4%	2%
CCCCOc1ccc(C(=O)Nc2ccc(CN3CCOCC3)cc2)cc1	?	1%	-62*	?	?	13µM*
COc1ccc(CCNC(=O)c2cc3c(=O)n4ccccc4nc3n(CCCN3CCOCC3)c2=N)cc1	?	19%	-28	8.2µM*	?	?
COc1cccc2[nH]c3c(N4CCC5(CC4)OCCO5)ncnc3c12	23µM*	10%	-3	25%	21%	?
C#C[C@]1(O)CC[C@H]2[C@@H]3CCc4cc(O)ccc4[C@H]3CC[C@@]21C	15µM*	?	26	?	18µM*	?
COc1cccc(NC(=O)CCC2CCN(C(=O)c3cncs3)CC2)c1	-2%	2%	23	1%	-1%	1%
COc1ccc(C(=O)N/N=C/c2ccc(OC)c(COc3c(F)c(F)cc(F)c3F)c2)cc1	1%	12%	54	2%	?	?
Cc1cc[n+](CC2OCc3ccccc3CO2)cc1	18µM*	-1%	47	-9%	-5%	?
COc1ccccc1/C=C/C=N\N1CCN(Cc2ccccc2Cl)CC1	29µM*	?	-24	5%	?	?
CCCCC(=O)NCCNc1nc2c(c(=O)n(C)c(=O)n2C)n1Cc1ccccc1	?	2%	15	-1%	1%	?

Source: PubChem (National Center for Advancing Translational Sciences (NCATS))
